12-hLO inh – blocks human 12-lipoxygenase activity. purified 12-hLO, xylenol orange hydroperoxide absorbance. hit rate 0.12% among 150,000. AID 1452. Potency, µM (highest dose often 57.1 µM), most hits filed as inhibitors. P18054; also: nearly all actives have a fitted effect of over 55% in size
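Lipoxygenase turnover measured by absorbance at 573 and 405 nm after Fe-XO development. Human 12hLO 150 nM, arachidonate 40 uM, pH 7.0 Hepes buffer with detergent; 15 min compound preincubation, 30 min reaction.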
IMPase cell inh – membrane-permeable compound that blocks inositol monophosphatase; P97697; CHO-M1 cells, IP1 accumulation, HTRF TR-FRET ratio; inhibition (IP1 accumulation), % at 46.1 µM; 120,000 tested, under 10 active; active = well fitted curve in the direction sought with a large enough effect in the signal ratio, not every such curve was filed as active; inconclusive = small, poorly fitted or top-dose-only effect, or a change in a side signal; inactive = no such curve, though single readings can be large or run the other way; the % refers to the signal ratio;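 also: cells stimulated with carbachol in lithium chloride buffer; higher means more IMPase inhibition seen as more IP1 and lower FRET ratio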
Target sequence (P97697 whole entry, looked up): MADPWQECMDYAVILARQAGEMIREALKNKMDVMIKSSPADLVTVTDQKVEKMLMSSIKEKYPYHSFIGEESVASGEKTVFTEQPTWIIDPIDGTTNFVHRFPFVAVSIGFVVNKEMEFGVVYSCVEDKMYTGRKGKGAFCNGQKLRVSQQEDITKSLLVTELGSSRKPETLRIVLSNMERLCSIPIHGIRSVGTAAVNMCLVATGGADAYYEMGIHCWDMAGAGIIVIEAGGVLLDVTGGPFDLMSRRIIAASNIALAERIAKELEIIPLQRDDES
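Elevated IP1 in lysates lowers TR-FRET signal (665/620 ratio and 620 channel reported). Cells were CHO-M1, given carbachol (50 uM as added) plus 50mM LiCl, pH 7.4, 30 min, 37C; compounds titrated up to 46 uM; AC50 by Hill equation.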
IMPase Li inh – membrane-permeable IMPase blocker, potentiated with lithium; CHO-M1 cells, IP1 TR-FRET (IP-One), carbachol + lithium; Potency, µM (highest dose often 59.4 µM), hits mostly inhibitors; hit rate 0.35% among 210,000; AID 1457;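 also: IP1 builds up when IMPase is blocked and the TR-FRET signal falls; nearly all actives have a fitted effect of over 50% in size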
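Readout is a homogeneous TR-FRET IP1 immunoassay (Ex 320, Em 665 and 620), where raised cytosolic IP1 lowers signal. Cells were CHO-M1 treated 30 min at 37C with test compounds plus a little lithium; AC50 values came from Hill-equation fitting.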
PNC assembly inh – blocks assembly of the perinucleolar compartment. PC3M PTB-GFP, PNC prevalence imaging, 16 h; stronger effect = lower value. activity change (PNC), negative = inhibition, % at 10 µM. hit rate 3.1% among 140,000. AID 2417;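 active = readout at or below -70, meaning at least 70% loss of cells showing the perinucleolar compartment, a nuclear body marking cancer cells; inconclusive = readout between -30 and a set limit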
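PC3M cells stably expressing PTB-GFP, 750–1000 cells/well, treated 16 h at 37 °C with compound (23 nl of library stock), in duplicate. After paraformaldehyde fixation and Hoechst stain, imaged at 20x; PNC prevalence scored by image analysis.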
HPGD block – inhibitors of human 15-hydroxyprostaglandin dehydrogenase (HPGD). P15428. purified HPGD, NADH fluorescence kinetic, PGE2 substrate. Potency, µM, usual class: inhibitors. hit rate 4.3% among 150,000; active = well fitted inhibition curve with a large enough effect, not every such curve was filed as active; inconclusive = small, poorly fitted or top-dose-only effect, or another doubt; inactive = no such curve, though single readings can be large or run the other way
Target sequence (P15428 whole entry, looked up): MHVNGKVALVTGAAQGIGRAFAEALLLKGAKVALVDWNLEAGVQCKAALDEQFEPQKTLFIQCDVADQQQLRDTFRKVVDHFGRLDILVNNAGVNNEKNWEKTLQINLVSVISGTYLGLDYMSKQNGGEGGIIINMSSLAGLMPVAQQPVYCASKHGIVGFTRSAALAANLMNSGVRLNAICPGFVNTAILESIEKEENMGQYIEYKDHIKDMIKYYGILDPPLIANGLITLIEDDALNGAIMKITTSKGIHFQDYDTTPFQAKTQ
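20 nM HPGD preincubated 15 min at room temperature with compound in 50 mM Tris-HCl pH 8, 0.01% Tween 20. Started with 1 mM NAD+ and 30 uM prostaglandin E2; NADH fluorescence (360/450 nm) read 5 times over 30-s intervals, last minus first.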
ALDH1A1 inh – ALDH1A1 (human) enzyme inhibition; Potency, µM (top dose mostly 75.3 µM), hits mostly inhibitors; hit rate 7.3% among 220,000; P00352; Purified ALDH1A1, NADH fluorescence, propionaldehyde substrate; active = well fitted inhibition curve with a large enough effect, not every such curve was filed as active; inconclusive = small, poorly fitted or top-dose-only effect, or another doubt; inactive = no such curve, though single readings can be large or run the other way
Of the large screens only hits and unclear results are named; the others gave an inactive call. This is a sample that favours compounds with a hit; in the whole collection about 11% have one here. Unless noted, calls follow the shape of the dose curve; as a rule, active = well fitted curve in the direction sought with a large enough effect; inconclusive = small, poorly fitted or top-dose-only effect, or another doubt; inactive = no such curve, though single readings can be large; an effect the other way counts as inactive or inconclusive.

CCOC(=O)c1sc(NC(=O)c2cccc(S(=O)(=O)N3c4ccccc4CC3C)c2)cc1C (stereo not drawn)	PNC assembly inh -95, ALDH1A1 inh inconclusive (no result: IMPase cell inh)
CCCCCCn1c(SCCC)nc2c1c(=O)[nH]c(=O)n2C	PNC assembly inh -86, ALDH1A1 inh inconclusive (no result: IMPase Li inh, HPGD block)
Cc1cc(Cl)ccc1OCC(=O)n1cc(C(=O)c2cc(Cl)ccc2O)cn1	ALDH1A1 inh inconclusive (no result: 12-hLO inh, IMPase cell inh, PNC assembly inh, HPGD block)
O=C(CNC(=O)c1cccc(F)c1)N/N=C/c1cc(Br)ccc1OC(=O)/C=C/c1ccco1	PNC assembly inh -80.9, ALDH1A1 inh inconclusive (no result: IMPase cell inh)
COc1ccc(CC(NC(C)=O)C(=O)NC2CCN(c3nnnn3-c3ccccc3)CC2)cc1 (stereo not drawn)	ALDH1A1 inh 2.51µM
CCCCC#CC1C=CC(OC(C)=O)C(COC(C)=O)O1 (stereo not drawn)	ALDH1A1 inh 3.5µM (no result: 12-hLO inh, IMPase cell inh, IMPase Li inh, PNC assembly inh, HPGD block)
O=c1cnc2cnc(OCc3ccccc3)nc2n1Cc1ccc(F)cc1	HPGD block 32µM, ALDH1A1 inh inconclusive (no result: IMPase cell inh, PNC assembly inh)
Cc1ccc(N2CCN(C(=O)c3cc4cc5ccc(C)cc5nc4s3)CC2C)cc1 (stereo not drawn)	none (no result: 12-hLO inh, IMPase Li inh, PNC assembly inh, HPGD block, ALDH1A1 inh)
CCCCC(=O)OCC(=O)Nc1cccc(S(=O)(=O)NC2=NCCCCC2)c1	none (no result: 12-hLO inh, IMPase cell inh, PNC assembly inh, HPGD block)
COc1ccc(-c2cc(C(=O)OCC(=O)Nc3cc(C)on3)c3ccccc3n2)cc1OC	HPGD block inconclusive, ALDH1A1 inh inconclusive
N#Cc1ccc(CN2CCCC3(CCN(C(=O)c4csnn4)CC3)C2)cc1	none (no result: IMPase cell inh, PNC assembly inh)
COc1ccc(OC)c(C2CC(=O)N3CN(c4ccc(C)c(Cl)c4)CSC3=C2C#N)c1 (stereo not drawn)	HPGD block inconclusive, ALDH1A1 inh 7.9µM
CCOc1ccc(NC(=O)C2CC(=O)N3CCCN=C3S2)cc1 (stereo not drawn)	ALDH1A1 inh 14.1µM
Cc1ccc2nc(/C(C#N)=C/c3ccc(-c4cccc([N+](=O)[O-])c4)o3)[nH]c2c1	PNC assembly inh inconclusive, HPGD block 25µM, ALDH1A1 inh inconclusive (no result: IMPase cell inh)
CCCCSc1nnc2c(n1)OC(c1ccc(C)s1)Nc1ccccc1-2 (stereo not drawn)	none (no result: 12-hLO inh, IMPase Li inh, PNC assembly inh, HPGD block, ALDH1A1 inh)
COCCNC(=O)c1ccccc1NS(=O)(=O)c1ccc(Br)s1	none
O=C(NC1(C(F)(F)F)NC(=O)N(CCc2ccccc2)C1=O)c1ccccc1F (stereo not drawn)	none (no result: 12-hLO inh, IMPase Li inh, PNC assembly inh, HPGD block, ALDH1A1 inh)
C[C@@H]1OC(OC2CC[C@@]3(C)C(CC[C@@]4(C)C3CC=C3C5CC(C)(C)CC[C@]5(C(=O)OC5OCC(O)[C@@H](O)[C@@H]5OC5O[C@@H](C)[C@H](O[C@H]6OC(CO)C(O)C(O)C6O)C(O)C5O)C(O)C[C@@]34C)C2(C)C)C(O)C(O)[C@H]1OC1OCC(O)C(O)[C@H]1O (stereo partly drawn)	none (no result: IMPase cell inh, PNC assembly inh)
CC(=O)NC(Cc1cccc(F)c1)C(=O)NC1CCN(C(=O)c2cccc(C)c2)CC1 (stereo not drawn)	none (no result: 12-hLO inh, IMPase cell inh, PNC assembly inh, HPGD block)
N#CC1=C2SCN(c3ccccc3)CN2C(=O)CC1c1c(Cl)cccc1Cl (stereo not drawn)	12-hLO inh 28µM, HPGD block 7.9µM, ALDH1A1 inh 3.2µM
CCCCCCCCS(=O)C1CCS(=O)(=O)C1 (stereo not drawn)	IMPase cell inh inconclusive, PNC assembly inh inconclusive
COc1cc(/C=C(/C#N)c2nc3ccccc3c(=O)[nH]2)ccc1O	HPGD block 14µM (no result: IMPase cell inh)
COc1ccc([N+](=O)[O-])cc1/C=N/NC(=O)CNC(=O)c1cccc(F)c1	PNC assembly inh inconclusive, HPGD block 25.1µM, ALDH1A1 inh inconclusive
O=C1C2=C(S[C@@H]3O[C@H](CO)[C@@H](O)[C@H](O)[C@H]3O2)C(=O)c2ccccc21	HPGD block inconclusive, ALDH1A1 inh 1.4µM (no result: 12-hLO inh, IMPase cell inh, PNC assembly inh)
Cc1cc(C)cc(OCC(O)CN2C(=O)NC(C)(C)C2=O)c1 (stereo not drawn)	none
Cc1cccc(N2CCN(C(=O)C3CCN(c4nnc(-n5cccc5)s4)CC3)CC2C)c1 (stereo not drawn)	PNC assembly inh -112
N#Cc1c(NC(=O)C2C3C=CC(C3)C2C(=O)O)sc2c1CCCCC2 (stereo not drawn)	ALDH1A1 inh 13µM (no result: 12-hLO inh, IMPase cell inh, PNC assembly inh, HPGD block)
CCc1nnc(NC(=S)Nc2ccccc2)s1	ALDH1A1 inh inconclusive (no result: 12-hLO inh, IMPase cell inh, PNC assembly inh, HPGD block)
NC(=O)c1c(N)sc2c1CCC2	ALDH1A1 inh inconclusive (no result: 12-hLO inh, IMPase cell inh, PNC assembly inh, HPGD block)
NNC(=O)CC12CC3CC(C1)CC(n1ncnn1)(C3)C2	ALDH1A1 inh 2.8µM (no result: IMPase cell inh)
COc1ccc(C(=O)NCC(=O)N2CCc3ccccc3C2)cc1	ALDH1A1 inh inconclusive (no result: 12-hLO inh, IMPase cell inh, PNC assembly inh, HPGD block)
COc1ccc(C(=O)Nc2cc(-c3nc4ncccc4o3)ccc2C)cc1Br	none (no result: 12-hLO inh, IMPase Li inh, PNC assembly inh, HPGD block, ALDH1A1 inh)
S=c1nc(C2CCCCC2)[nH]c2ccccc12	none (no result: 12-hLO inh, IMPase cell inh, PNC assembly inh, HPGD block)
O=C(COc1c(Br)cc(Br)c2cccnc12)N1CCc2ccccc2C1	IMPase Li inh inconclusive, HPGD block 18µM, ALDH1A1 inh 11µM
CC(Sc1nc2cc([N+](=O)[O-])ccc2n1-c1ccc(F)cc1)C(=O)NCc1ccc2c(c1)OCO2 (stereo not drawn)	12-hLO inh inconclusive, HPGD block inconclusive, ALDH1A1 inh 1.4µM (no result: IMPase cell inh)
C/C=C/CSc1nc2c(c(=O)[nH]c(=O)n2C)n1CCC	ALDH1A1 inh inconclusive
CC(C)OC(=O)n1c(=S)oc2ccccc21	HPGD block inconclusive, ALDH1A1 inh 7.08µM
COC(=O)c1n[nH]c2ccccc12	PNC assembly inh inconclusive
CCOc1ccc(C2C(C#N)=C(N)Oc3cc(C)n(Cc4ccco4)c(=O)c32)cc1OC (stereo not drawn)	IMPase cell inh inconclusive, ALDH1A1 inh inconclusive

Bioassay records (PubChem)
